# Assay results taken from PubChem BioAssay (Tox21).
# Where “and” joins values, the source holds several entries; their conditions need not be identical. Identical values can stand only once. Values without a mark were called inactive. Calls of active or inactive are those of the source. Calls come from the whole dose curve.
# Assay: qHTS assay to identify small molecule agonists of the sonic hedgehog signaling (Shh) pathway (AID 1259368); note: nearly all actives have a fitted effect of over 15% in size;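 for activity change: NIH/3T3-derived 3T3Gli1-Luc cells carrying a stable Gli1-driven firefly luciferase reporter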
# Settings: NIH/3T3 Gli1-Luc reporter, luciferase, 24 h; series mostly up to 92.4 µM; activity change: at the top concentration
# Description: National Center for Advancing Translational Sciences [NCATS]
# NIH Chemical Genomics Center [NCGC]
# U.S. Environmental Protection Agency [EPA]
# National Institutes of Environmental Health Sciences [NIEHS]
# National Toxicology Program [NTP]
# The sonic hedgehog (Shh) pathway is essential for normal embryonic development. Dysregulation of the Shh pathway can cause severe developmental defects in organs. Therefore chemicals that interfere with the pathway are potential developmental toxicants. A cell line designated 3T3Gli1-Luc (DMB/OARSA/CFSAN/FDA, Laurel, MD), a NIH/3T3 derived clone containing stably integrated Gli1-Luc reporter is used to detect chemical interference of the Shh pathway, by changes in the expression of the firefly Luc gene under the control of the Gli1 transcriptional response element. This cell line was used to screen Tox21 libraries for identifying and prioritizing the potential developmental toxicants that interfere Shh pathway.
# 3T3 Gli1-Luc cells were dispensed at 2,000 per well in 5uL of culture medium into white solid bottom 1536-well plates (Greiner Bio-One, Monroe, NC) using a Multidrop Combi (Thermo Scientific, Waltham, MA) dispenser. The assay plates were incubated at 37 C and 5% CO2 for 4hr, and then 23nL of compounds dissolved in DMSO and positive control were transferred using a Pintool station (Wako, San Diego, CA). The assay plates were incubated at 37C and 5% CO2 for 24hr. For luciferase read, 4uL of Amplite Luciferase reporter gene assay reagent (AAT Bioquest, Inc. Sunnyvale, CA) was added to each well of the assay plates using Flying Reagent Dispenser (FRD, Aurora Discovery, San Diego, CA) and incubated at room temperature for 30min. The luminescence signal was measured using a ViewLux plate reader (Perkin Elmer, Shelton, CT).
# % is set by controls: 0 for no effect and ±100 for the full control effect; potency is the fitted concentration of half-maximal effect.
SMILES,activity change,Potency
CCCCOC(=O)CCS,-3.5%,–
CC(N)CN (stereo not given),0.0822%,–
Cc1cc(S(=O)(=O)O)ccc1N=Nc1c(O)ccc2ccccc12,-2.05%,–
CCC1(C)CC(=O)NC1=O (stereo not given),"0.183% [at 42.5 µM, active compounds read high]",–
CCN(CC)CCNC(=O)c1ccc(NC(C)=O)cc1,"-0.771% [at 42.5 µM, active compounds read high]",–
CCCCCCOC(=O)CCCCCCCC(=O)OCCCCCC,-0.809%,–
Cc1ccccc1N1C(=O)c2cc(S(N)(=O)=O)c(Cl)cc2NC1C (stereo not given),"1.31% [at 42.5 µM, active compounds read high]",–
N#C[C@@H]1C[C@@H]2C[C@@H]2N1C(=O)[C@@H](N)C12CC3CC(CC(O)(C3)C1)C2,"-0.354% [at 42.5 µM, active compounds read high]",–
CN1CCN(c2c(F)cc3c(=O)c(C(=O)O)cn4c3c2OCN4C)CC1,"-1.02% [at 18.9 µM, active compounds read high]",–
C/C=C/C=C/CCCCCCCO,3.29%,–
Nc1ccc(S(=O)(=O)O)c(N)c1,-1.99%,–
CCCCC(=O)O[C@]1(C(=O)CO)[C@@H](C)C[C@H]2[C@@H]3CCC4=CC(=O)C=C[C@]4(C)[C@@]3(F)[C@@H](O)C[C@@]21C,0.18%,–
CC(C)CCCCCOC(=O)CCCCC(=O)OCCCCCC(C)C,-0.324%,–
CCCCCCCCCCCC[N+](C)(C)CCCS(=O)(=O)[O-],-0.197%,–
OCC1CC=CCC1 (stereo not given),3.67%,–
O=C(O)c1ccc(CO)o1,0.265%,–
C[Si](NC1CCCCC1)(NC1CCCCC1)NC1CCCCC1,-5.92%,–
O=C(N/N=C/c1ccc([N+](=O)[O-])o1)c1ccc(O)cc1,"-4.51% [at 42.5 µM, active compounds read high]",–
CCC(C)(C)C1CCC(O)CC1 (stereo not given),1.06%,–
CC(=O)Oc1ccc(C(=C2CCCCC2)c2ccc(OC(C)=O)cc2)cc1,"-2.29% [at 42.5 µM, active compounds read high]",–

SMILES,activity change,Potency
COC(=O)c1cc(Cl)ccc1NS(=O)(=O)C(F)(F)F,"0.405% [at 42.5 µM, active compounds read high]",–
CC1(C)C(=O)N(Br)C(=O)N1Cl,0.111%,–
C[C@@H]1C[C@H]2[C@@H]3CCC4=CC(=O)C=C[C@]4(C)[C@@]3(F)[C@@H](O)C[C@]2(C)[C@@]1(O)C(=O)CO,-5.57%,–
CCCCC1C(=O)N(c2ccccc2)N(c2ccc(O)cc2)C1=O (stereo not given),"-6.78% [at 42.5 µM, active compounds read high]",–
CC(C)CCCCCCOC(=O)CCCCC(=O)OCCCCCCC(C)C,-0.791%,–
C[N+](C)(C)CCOC(N)=O,"0.249% [at 42.5 µM, active compounds read high]",–
COc1cc2ncnc(Nc3ccc(F)c(Cl)c3)c2cc1OCCCN1CCOCC1,"-6.49% [at 42.5 µM, active compounds read high]",–
Fc1c(F)c(F)c(Br)c(F)c1F,0.496%,–
Nc1nc(Cl)nc2c1ncn2[C@@H]1O[C@H](CO)[C@@H](O)[C@@H]1F,"0.297% [at 42.5 µM, active compounds read high]",–
CCn1nc(C)c2c1C(=O)NCC(c1ccc(O)cc1)=N2,0.0589%,–
C[N+]1(C)CCC(=C(c2ccccc2)c2ccccc2)CC1,"-0.251% [at 42.5 µM, active compounds read high]",–
Cc1oncc1C(=O)Nc1ccc(C(F)(F)F)cc1,–,15.4 µM (active) and 9.44 µM (active)
O=C(CCC1CCN(Cc2ccccc2)CC1)c1ccc2c(c1)NCCCC2,"0.813% [at 42.5 µM, active compounds read high]",–
Nc1ccc(S(=O)(=O)O)cc1,0.635%,–
CSc1ccc(Oc2ccc(S(N)(=O)=O)cc2CN(C)C)cc1C,-9.83%,–
CO[Si](C)(OC)OC,-2.24%,–
O=C(N[C@@H](c1ccccc1)[C@@H]1CCCCN1)c1cccc(C(F)(F)F)c1Cl,-13.5%,–
CCOC(=O)c1ccccc1OC,-0.192%,–
O=C(CCCCCCC(=O)Nc1ccccc1)NO,"3.16% [at 42.5 µM, active compounds read high]",–
CNC(=S)NC,-3.1%,–
